Compound activity deposited in PubChem BioAssay by Broad Institute.
RAD52 anneal inh: RAD52 (human) annealing inhibition. recombinant RAD52 DNA annealing, FRET fluorescence. inhibition, % at 18.7 µM. 0.46% of 360,000 active;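 active = every replicate showing at least 50% inhibition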
Target sequence (P43351 whole entry, looked up): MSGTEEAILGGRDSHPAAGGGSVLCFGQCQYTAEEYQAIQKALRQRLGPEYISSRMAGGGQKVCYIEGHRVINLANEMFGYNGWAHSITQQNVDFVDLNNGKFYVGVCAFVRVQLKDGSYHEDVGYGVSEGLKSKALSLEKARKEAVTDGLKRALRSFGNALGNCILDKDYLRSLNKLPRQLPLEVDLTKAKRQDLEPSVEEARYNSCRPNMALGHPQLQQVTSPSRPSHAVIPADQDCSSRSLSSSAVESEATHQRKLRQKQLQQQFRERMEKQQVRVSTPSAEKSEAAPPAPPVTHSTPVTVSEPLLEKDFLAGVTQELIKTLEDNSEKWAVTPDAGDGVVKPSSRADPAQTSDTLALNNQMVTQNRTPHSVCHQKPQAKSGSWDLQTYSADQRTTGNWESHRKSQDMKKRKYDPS
Glyco luc inh: N-linked glycosylation inhibition | D54 ERlucT glycosylation luciferase reporter, 24 h; percent of 100 nM tunicamycin response | reporter increase, % at 12.5 µM | 0.23% of 360,000 active | AID 588692;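 active = mean luciferase reporter signal, scaled so untreated is 0 and the glycosylation-blocking control 100, at or above a set limit in every replicate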;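 also: luciferase carries N-glycosylation sites so blocking glycosylation raises the light; 0% = median of neutral control wells and 100% = median of 100 nM tunicamycin wells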
RAD54 inh: blocks human RAD54 Holliday junction branch migration; AID 602329; Q92698; 0.14% of 360,000 active; inhibition, % at 10.4 µM; FAM/BHQ fluorescence;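 active = mean normalized replicate activity at least 40 and at least half of replicates scoring 40 or more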;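 also: 0% = median of neutral control wells and 100% = median of positive control wells; inhibitors cause a drop in the FAM fluorescence signal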
NSD2 HMT inh: inhibitors of human histone methyltransferase NSD2. O96028. NSD2 peptide methylation, AlphaScreen, 120 min. inhibition, % at 12.5 µM. 0.54% of 310,000 active; in the data active = inhibition above about 50%
Casp6 inh: blocks human caspase-6 cleavage activity. purified caspase-6, Z-VEID-R110 cleavage fluorescence. 0.53% of 350,000 active. AID 686996. P55212. inhibition, % at 12.5 µM;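 active = mean inhibition across replicates at least about 35%, with every replicate also reaching that limit, limit read from the data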;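 also: 0% = median of neutral control wells and 100% = no fluorescence left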
Starred values were filed as active, the others as inactive; / = not tested or not shown; ! = a repeat was not active. Hits are enriched below; roughly 1.2% of the tested compounds scored in any of these assays.

SMILES | RAD52 anneal inh | Glyco luc inh | RAD54 inh | NSD2 HMT inh | Casp6 inh
COc1ccc(N=C2S/C(=C\c3ccc(OCC(=O)O)cc3)C(=O)N2CCc2c[nH]c3ccccc23)cc1 | -26 | -3 | / | / | 83*
C[C@@H]1CN([C@H](C)CO)C(=O)Cc2cc(NS(=O)(=O)c3cn(C)cn3)ccc2O[C@@H]1CN(C)C(=O)Nc1ccc(C(F)(F)F)cc1 | 4 | / | / | / | -2
O=C(O)COn1c(-c2ccccc2)nc2ccc([N+](=O)[O-])cc21 | -7 | -2 | 9 | 3 | 43*
CN(C)CCCN(C(=O)COc1ccc(Cl)cc1)c1nc2c(F)cccc2s1 | 12 | 1 | / | / | 0
CO[C@@H]1CN(C)C(=O)c2cc(NS(=O)(=O)c3ccccc3C)ccc2OC[C@H](C)N(S(C)(=O)=O)C[C@H]1C | 0 | / | 3 | / | 0
C[C@H]1CCCCO[C@H](CN(C)C(=O)Nc2cccc3ccccc23)[C@@H](C)CN([C@@H](C)CO)C(=O)c2cc(N(C)C)ccc2O1 | 7 | / | -5 | / | 1
CS(=O)(=O)Nc1ccc2c(c1)[C@H]1C[C@H](CC(=O)NCC3CC3)O[C@H](CO)[C@H]1O2 | 8 | / | 2 | / | 1
COc1ccc(NS(=O)(=O)c2cc(NC(=O)c3ccccc3)ccc2N2CCOCC2)cc1 | -14 | 3 | 0 | -4 | 1
O=C(O)COc1ccc(Br)cc1C(c1c(C(=O)O)[nH]c2ccccc12)c1c(C(=O)O)[nH]c2ccccc12 | / | -1 | 14 | 15 | /
COCCN(C(=O)c1cc2c(s1)CCC2)c1c(N)n(CC(C)C)c(=O)[nH]c1=O | -19 | 1 | -12 | 1 | 52*
N#C[C@@H]1[C@@H](c2ccccc2)[C@H](CO)N1C(=O)c1ccc2c(c1)OCO2 | -3 | / | 11 | / | -1
CC#CC#Cc1cccc(=O)o1 | -5 | 36* | 0 | 1 | 53*
CCNC(=O)[C@H]1[C@H](CO)[C@H]2Cn3c(ccc(-c4ccccc4)c3=O)[C@@H]1N2C(=O)c1ccccn1 | 6 | / | 0 | / | 0
COc1ccc(CN(C)C[C@@H]2Oc3ccc(NC(=O)Nc4c(C)noc4C)cc3C(=O)N([C@H](C)CO)C[C@H]2C)cc1 | 0 | / | 56* | / | 3
Cc1ccnc(NC(=O)c2cccc(NC(=O)c3ccccc3F)c2)c1 | / | / | / | -2 | /
Cc1c(NS(=O)(=O)c2cc(C(=O)NCCN(C)C)ccc2Cl)c(=O)n(-c2ccccc2)n1C | 7 | 1 | -6 | -1 | 42*
Cc1cccc(CN2C(=O)/C(=C\c3ccc(C(=O)NCCCN4CCN(C)CC4)cc3)Oc3ccccc32)c1 | 30 | -7 | 9 | -16 | -190
C[C@@H]1CN([C@H](C)CO)C(=O)c2c(c3ccccc3n2C)-c2ccccc2CO[C@H]1CN(C)C(=O)CCN(C)C | 57* | / | 4 | / | -1
S=c1[nH]nc(-c2ccco2)n1/N=C/C=C/c1ccco1 | -18 | -1 | / | 44 | 70*
CCOC(=O)c1c(C)[nH]c(-c2csc(N)n2)c1C | -25 | 27* | / | -1 | -4
CCOc1ccc(NCc2cccn2-c2nnc(N3CCC(C(=O)NCCCN4C(C)CCCC4C)CC3)s2)cc1 (stereo not given) | 64* | 1 | 16 | 23 | -111
O=C(Nc1ccc(F)cc1)N1[C@@H]2CNC[C@H]1C2c1ccc(-c2ccccc2)cc1 (stereo not given in full) | 55*! | / | / | / | 9
Cc1nc(Nc2ccncc2)c2oc3ccccc3c2n1 | 40 | -8 | / | 16 | 0
C/C(=N\NC(=O)c1c([N+](=O)[O-])c(C)nn1C)c1ccc(NC(=O)C2CCCC2)cc1 | 3 | 33* | 15 | -2 | 2
CC(Cc1c[nH]c2ccccc12)C(=O)O (stereo not given) | 6 | 1 | -10 | / | 38*
SMILES | RAD52 anneal inh | Glyco luc inh | RAD54 inh | NSD2 HMT inh | Casp6 inh
C[C@H](CO)N1C[C@H](C)[C@@H](CN(C)C(=O)CC2CC2)Oc2ncc(C#CC3CC3)cc2C1=O | -3 | / | -3 | / | -2
C[C@H]1CN([C@@H](C)CO)C(=O)Cc2cc(NC(=O)CCC(F)(F)F)ccc2O[C@H]1CN(C)S(=O)(=O)c1ccc(Cl)cc1 | 19 | 32* | -10 | / | 1
O=C(/C=C/c1ccccc1Cl)c1ccccc(=O)c1O | / | 19 | / | 9 | /
Cc1ccc(C(=O)C[n+]2ccc(Cc3ccccc3)cc2)cc1 | -5 | -7 | / | / | -1
O=C(NNC(=O)c1ccccc1F)c1ccc2nc[nH]c2c1 | -17 | 0 | 5 | -5 | 3
CC(C)NC(=O)N1C[C@H]2[C@@H](c3ccccc31)[C@@H](CO)N2C(=O)c1ccccc1F | -11 | / | -1 | / | -4
CC(CCC(C)C(C)(C)C)[C@@H]1CC[C@H]2C3C[C@H](OS(O)(=S)=S)[C@H]4C[C@H](OS(O)(=S)=S)[C@@H](OS(O)(=S)=S)C[C@]4(C)[C@H]3CC[C@]12C (stereo not given in full) (tested in a mixture with another compound) | / | 5 | 110* | / | /
COc1cccc(C(=O)Nc2ccc3c(c2)C(=O)N(C)[C@@H]2CC[C@@H](CC(=O)NCC(F)(F)F)O[C@H]2CO3)c1 | 0 | / | -3 | / | -2
